Data on 43 molecules can be found in PubChem BioAssay AID434970 (Sanford-Burnham Center for Chemical Genomics, 2010).

Hit rate of the full screen: of about 11,000 compounds, about 310 (2.8%) were called active. No stated cut-off is given here; in the data, active means activity change below about -85%; inactive means the rest. Shown is part of a subset that was picked to be rich in actives.

This assay deals with intestinal alkaline phosphatase [Mus musculus]. Kind of assay: mouse intestinal phosphatase enzyme activation – biochemical, luminescence, single concentration, confirmation (AID 434970). The settings on record: purified mouse IAP, CDP-Star luminescence, 30 min, at 10 µM; activation factor: measured here: IAP activation factor, stronger effect = higher value; activity change, negative = activation: stronger effect = lower value.
In the case of `COc1ccc(CCNC(=O)NC2CCCCC2)cc1`, the activation factor turned out to be 0.976 and the activity change, negative = activation is 2.4% (inactive).
For `CC(=O)Nc1cccc(NC(=O)Nc2ccc(C)c(Cl)c2)c1` the same measures were 1.9 and -89.6% (inactive).
In the case of `C=CCNC(=O)c1nc2ccccc2s1`, the activation factor amounted to 0.92 and the activity change, negative = activation was 8% (inactive).
For `Cc1cc(NC(=O)CSc2ccc(-c3ccccc3)nn2)no1` the same measures were 0.978 and 2.15% (inactive).
The corresponding values for `O=C(Nc1ccccc1)Nc1ccc(Cl)c(S(=O)(=O)N2CCOCC2)c1` are 1.53 and -53.4% (inactive).
Turning to `O=C(NCCSCc1ccco1)Nc1cc(Cl)cc(Cl)c1`, the activation factor came out at 1.27 and the activity change, negative = activation was -27.2% (inactive).
For `CC1C(C)C(O)(c2ccccc2)CCN1C` (stereo unspecified) the same measures were 0.956 and 4.35% (inactive).
The corresponding values for `CCCc1c(O)nc(SC2CC(=O)N(c3cc(OC)ccc3OC)C2=O)[nH]c1=O` (stereo unspecified) are 1.01 and -0.65% (inactive).
For `C[C@H](CO)N1C[C@H](C)[C@@H](CN(C)C(=O)NC2CCCCC2)Oc2ccc(NC(=O)Nc3ccccc3)cc2C1=O` the same measures were 2 and -99.6% (active).
Consider `S=c1[nH]ncn1/N=C/c1ccc(N2CCOCC2)cc1`, for which the activation factor worked out at 1 and the activity change, negative = activation is -0.35% (inactive).
The corresponding values for `CCN(CC)S(=O)(=O)c1cccc(NC(=O)Nc2cccc(C(F)(F)F)c2)c1` are 4.57 and -357% (active).
Regarding `COc1ccccc1C(=O)Nc1ccc(CN2CCCCC2)cc1`, the activation factor was 0.94 and the activity change, negative = activation was 6% (inactive).
Turning to `CCC1(COC(=O)Nc2cccc(Cl)c2)COC1`, the activation factor was determined as 1.16 and the activity change, negative = activation is -16.4% (inactive).
The corresponding values for `Cc1ccccc1NC1=C(Cl)C(=O)OC1OC(C)C` (stereo unspecified) are 0.976 and 2.45% (inactive).
`Cc1cccc(NC(=O)NC2CCCCCCC2)c1`: the activation factor was 2.45 and the activity change, negative = activation was -145% (active).
For `OC[C@@H]1[C@@H](c2ccc(Cl)cc2)C(c2ccc(F)cc2)=NN1c1ccccc1` the same measures were 1.79 and -79% (inactive).
The corresponding values for `O=C(NCCOc1ccccc1F)Nc1ccc(Br)cc1` are 1.46 and -45.9% (inactive).
For `O=C(NCCN1CCN(Cc2ccccc2)CC1)Nc1cc(Cl)cc(Cl)c1`, the activation factor was determined as 1.43 and the activity change, negative = activation was -42.5% (inactive).
For `O=C(Cc1cccc2ccccc12)NNC(=O)Nc1cccc(Cl)c1` the same measures were 0.964 and 3.65% (inactive).
The corresponding values for `C=CCNc1nc(-c2sc(NC(C)=O)nc2C)cs1` are 0.932 and 6.75% (inactive).
For `Cc1cccc(-n2c(SCC(=O)Nc3ccc4c(c3)OCO4)nnc2-c2ccoc2C)c1` the same measures were 1.03 and -2.65% (inactive).
As for `COc1ccc(N2CCN(C(=O)Nc3cccc(C(F)(F)F)c3)CC2)cc1`, the activation factor is 1.14 and the activity change, negative = activation is -14.2% (inactive).
The corresponding values for `CCOC(=O)c1c(C)[nH]c(C)c1C(=O)CSc1nnc(-c2ccco2)n1Cc1ccccc1` are 1.03 and -3.25% (inactive).
The corresponding values for `COc1ccc(CN2CCC(n3nccc3NC(=O)CCCc3ccccc3)CC2)cc1C` are 2.4 and -140% (active).
`Cc1cc(Cn2nc(-c3ccccc3)cc2C(=O)NCc2cccc(Br)c2)on1`: the activation factor was 3.29 and the activity change, negative = activation was -230% (active).
`COc1cc(NC(=O)C(Cc2ccccc2)n2cccc2)cc(OC)c1` (stereo unspecified): the activation factor turned out to be 1.12 and the activity change, negative = activation was -12.3% (inactive).
The corresponding values for `Cc1cccc(NC(=O)NC(C)CCc2ccccc2)c1` (stereo unspecified) are 2.83 and -183% (active).
For `CC(C)(C)c1ccc(OC(=O)c2cccnc2)cc1` the same measures were 1.01 and -0.6% (inactive).
For `Cc1ccc(NC(=O)C2CC(=O)n3c(nc4ccccc43)N2)cc1C` (stereo unspecified) the same measures were 2.2 and -120% (active).
As to `COc1ccc(C2(CNC(=O)Cc3ccc(OC)c(OC)c3)CCOCC2)cc1`, the activation factor is 0.999 and the activity change, negative = activation was 0.05% (inactive).
For `CCOc1ccc(CC(=O)OCN2C(=O)c3ccccc3C2=O)cc1` the same measures were 0.926 and 7.35% (inactive).
For `S=C(NCCN(C1CCCCC1)C1CCCC1)Nc1cccc(Cl)c1` the same measures were 1.69 and -68.5% (inactive).
`O=C(Nc1nnc(SCc2ccccc2Cl)s1)C1COc2ccccc2O1` (stereo unspecified): the activation factor was 0.965 and the activity change, negative = activation was 3.5% (inactive).
For `Cc1cc(C)c2c(n1)sc1c(=O)[nH]c(SCc3ccccc3)nc12` the same measures were 0.801 and 19.9% (inactive).
The corresponding values for `CCCCNC(=O)Nc1ccc2c(c1)N(C)C(=O)c1ccccc1S2` are 2.25 and -124% (active).
For `CNC[C@@H]1Oc2ccc(NC(=O)Nc3ccccc3)cc2C(=O)N([C@@H](C)CO)C[C@H]1C` the same measures were 1.61 and -61.5% (inactive).
`COc1cc(-c2noc(CCC(N)=O)n2)cc(OC)c1OC`: the activation factor was 0.884 and the activity change, negative = activation was 11.6% (inactive).
As to `CNC[C@H]1Oc2ccc(NC(=O)Nc3ccc4c(c3)OCO4)cc2C(=O)N([C@H](C)CO)C[C@@H]1C`, the activation factor is 1.48 and the activity change, negative = activation is -47.9% (inactive).
Regarding `Cc1ccc(S(=O)(=O)N(C)C[C@H]2Oc3c(NC(=O)Nc4cccc5ccccc45)cccc3C(=O)N([C@@H](C)CO)C[C@@H]2C)cc1`, the activation factor was 3.14 and the activity change, negative = activation is -214% (active).
The corresponding values for `CC(C)CN(C(=O)COC(=O)Cn1cnc2ccccc2c1=O)C1CCS(=O)(=O)C1` (stereo unspecified) are 0.927 and 7.25% (inactive).
For `COC(=O)c1ccc(S(=O)(=O)N2CCCCCC2)cc1` the same measures were 0.874 and 12.6% (inactive).
Consider `Cc1ccc(Nc2nc(CSc3nnnn3C)cs2)cc1`, for which the activation factor amounted to 0.806 and the activity change, negative = activation is 19.4% (inactive).
For `Cc1ccc(-c2nnn(CC(=O)NC3CCN(Cc4ccccc4)CC3)n2)cc1` the same measures were 1.04 and -4.25% (inactive).
